Assay results as given in ChEMBL document CHEMBL1157539, “Thousands of chemical starting points for antimalarial lead identification” (Nature, 2010).

Columns and labels:
Type in all cases: functional
Plasmodium falciparum [1] = assay: GSK_TCMDC: Inhibition of Plasmodium falciparum 3D7 in whole red blood cells, using parasite LDH activity as an index of growth. Test compounds present at 2uM
Plasmodium falciparum [2] = assay: GSK_TCMDC: Inhibition of Plasmodium falciparum Dd2 in whole red blood cells, using parasite LDH activity as an index of growth. Test compounds present at 2uM
HepG2 = assay: GSK_TCMDC: Percent inhibition of human HepG2 cell line. Test compounds present at 10uM.

Structure (SMILES)	Inhibition (Plasmodium falciparum [1])	Inhibition (Plasmodium falciparum [2])	Inhibition (HepG2)
COc1ccc(C2C(C(=O)Nc3ccc(C)cc3Br)c3ccccc3C(=O)N2C)cc1 (configuration not stated)	96%	2%	4%
CC(=O)c1ccc(NC(=O)CSc2nc(-c3ccccc3Cl)ns2)cc1	89%	72%	0%
COc1ccc2nc3cc(Cl)ccc3c(NCCN3CCN(C)CC3)c2c1.Cl	100%	99%	29%
CCCOC(=O)C1=C(C)NC2=C(C(=O)CC(c3ccc(OC)c(OC)c3)C2)C1c1cccc(O)c1 (configuration not stated)	100%	99%	0%
O=C(Nc1ccc(-c2nc3ccccc3[nH]2)cc1)c1ccc(S(=O)(=O)N2CCCCCC2)cc1	97%	21%	8%
COc1ccc2ncc(Cl)c([C@@H](O)CN3CCC(NCc4cc5c(cn4)OCCO5)CC3)c2c1.Cl	100%	100%	8%
Cc1cccc2nc(-c3ccc(-c4cccc(CN5CCN(CC6CCCN(C)C6)CC5)c4)s3)[nH]c12.O=C(O)C(F)(F)F (configuration not stated)	100%	99%	47%
O=C(Nc1ccc(-c2cccc(CN3CCC(O)CC3)c2)cc1)c1cccc(Cl)c1.O=C(O)C(F)(F)F	94%	14%	50%
CCCN(CC1CC1)c1nc(C)nc2c(-c3ccccc3)cc(C)cc12	96%	78%	72%
CC1CCc2c(C(=O)Nc3c(F)cc(F)cc3Br)csc2C1 (configuration not stated)	96%	59%	0%
COc1ccc(CN2CCC(NCc3ccc(C(F)(F)F)cc3)CC2)cc1.O=C(O)C(F)(F)F	97%	0%	37%
CS(=O)(=O)c1cccc(-c2cnc3[nH]cc(-c4cccc(CCN)c4)c3c2)c1.O=C(O)C(F)(F)F	99%	74%	0%
Cl.O=S(=O)(c1cccc(F)c1)c1ccc(Nc2ncnc3cc(Br)sc23)cc1Cl	86%	11%	20%
Cn1ccnc1CNC(=O)c1ccc(-c2ccc(-c3nc4cc(C(F)(F)F)ccc4[nH]3)s2)cc1	100%	43%	40%
N#CC(CC(=O)c1ccc(Cl)cc1)c1cccc(F)c1 (configuration not stated)	97%	4%	5%
COc1ccc2nccc([C@@H](O)CN3CCC(NS(=O)(=O)c4cc(Br)c(Br)s4)CC3)c2c1	92%	36%	14%
CC(=O)c1sc2ccccc2c1O	91%	0%	14%
Br.C=CCc1cccc(C)c1OCCCON1C(=N)N=C(N)NC1(C)C	94%	95%	65%
CCN(CCCN1CCCCC1)c1cc(C)nc(Nc2cc(C(F)(F)F)ccc2C)n1.O=C(O)C(F)(F)F	96%	41%	35%
O=C(NC(Nc1ccc([N+](=O)[O-])cc1)C(Cl)(Cl)Cl)c1cccc(Cl)c1 (configuration not stated)	92%	17%	0%
O=c1[nH]nc(-c2ccc(N3CCCC3)c([N+](=O)[O-])c2)c2ccccc12	100%	39%	2%
COc1ccc(-c2csc(C(=O)NC3CCC(N4CCC(c5ccccc5C)CC4)CC3)c2)cc1 (configuration not stated)	100%	99%	64%

Structure (SMILES)	Inhibition (Plasmodium falciparum [1])	Inhibition (Plasmodium falciparum [2])	Inhibition (HepG2)
CSC1=NC(C)(C)CC2(CC(c3cccc(C)c3)c3cc(Cl)c(O)cc3O2)N1 (configuration not stated)	100%	73%	0%
COc1cccc(Nc2nc(NCCO)c3ccccc3n2)c1.Cl	99%	88%	1%
CCC(=O)Nc1nnc(Cc2ccc(OC)c(OC)c2)s1	93%	1%	0%
Cc1cc(NC(=O)Nc2ccc(C#N)cc2)c2ccccc2n1	100%	49%	88%
CNc1ccc(CNCc2ccc(-c3ccc(-c4nc5cc(C(F)(F)F)ccc5[nH]4)cc3)cc2)cc1.O=C(O)C(F)(F)F	100%	98%	53%
Cc1ccc(-n2nc(-c3ccccc3)c3cc(C(=O)NCCN)sc32)cc1	92%	43%	28%
COc1ccc(CCN(C)CCCN2CCC(NC(=O)c3cccc4c(=O)c5ccccc5sc34)CC2)cc1OC.O=C(O)C(=O)O	97%	79%	67%
Cc1cc2c(/C=C/C(=O)NC3CCC(CCN4CCc5ccc(C#N)cc5CC4)CC3)cccc2[nH]1.Cl (configuration not stated)	95%	39%	16%
Cc1cc(N[C@@H](CC(C)C)C(=O)Nc2ccccc2)nc(NCC2CCCCC2)n1.O=C(O)C(F)(F)F	100%	95%	8%
CCOC(=O)C(=CNc1ccc(Cc2cnc(N)nc2N)cc1CC)C(=O)OCC	87%	7%	47%
CCCC(C)N(Cc1ccc(C(C)(C)C)cc1)C(=O)c1cccc(C#N)c1 (configuration not stated)	86%	45%	14%
Cc1cc(OCc2ccccc2)c(OCc2ccccc2)cc1C(O)CN(C)Cc1ccccc1.Cl (configuration not stated)	96%	87%	14%
Cc1nc2ccc(NC(=O)Nc3ccnc4ccc(C(F)(F)F)cc34)cc2o1	89%	24%	20%
CCC(N)(C#Cc1ccc(-c2c(C)[nH]c(C)c(Br)c2=O)cc1)CC	97%	96%	0%
CS(=O)(=O)c1cccc(-c2cnc(N)c3cc(-c4cccc(F)c4)ccc23)c1	97%	13%	45%
CCOc1ccc2nc3cc([N+](=O)[O-])ccc3c(N)c2c1	99%	100%	67%
CNC(=O)NC1=NC(C)(C)N(OCCCOc2cc(Cl)c(Cl)cc2Cl)C(N)=N1	97%	2%	7%
Cc1[nH]c(C)c(-c2ccc(Br)cc2)c(=O)c1Cl	94%	77%	22%
CCCc1c(C(=O)OCC)c2cc(O)ccc2n1-c1ccc(OC)cc1	100%	99%	0%
O=C(NCCNc1ccnc(Nc2ccc(F)cc2)n1)c1cc2ccccc2s1	99%	34%	0%
O=C(Cn1c(CCc2cccc(F)c2F)nc(=O)c2ccccc21)N(CCN1CCCCC1)Cc1ccc(-c2ccc(C(F)(F)F)cc2)cc1.O=C(O)C(O)C(O)C(=O)O	100%	89%	32%
CCCCCCOc1ccc(/C(N)=N\Cc2ccccc2)c2c1CCCC2.Cl	96%	35%	62%

Structure (SMILES)	Inhibition (Plasmodium falciparum [1])	Inhibition (Plasmodium falciparum [2])	Inhibition (HepG2)
COc1cccc(C(=O)OC2=C3CCC(=O)C3(C)CCC2=O)c1 (configuration not stated)	93%	9%	37%
COCCN1CCN(Cc2ccc(-c3cccc(-c4nc5ccccc5[nH]4)c3)cc2)CC1.O=C(O)C(F)(F)F	93%	10%	32%
COc1ccc2c(=NN=C(C)c3ccccn3)cc(C)[nH]c2c1	100%	51%	33%
Cc1cccc2nc(-c3cccc(-c4cccc(CNC(C)C)c4)c3)[nH]c12.O=C(O)C(F)(F)F	100%	98%	29%
CCOC(=O)c1nc(-c2cccc(F)c2)[nH]c1N.Cl	98%	2%	0%
O=C(Nc1ccc(OC2CCN(Cc3ccc(F)cc3)CC2)c(Cl)c1)c1ccco1.O=C(O)C(F)(F)F	95%	95%	2%
CC(Cc1ccc(NC(=O)c2ccc(CNCCCCc3ccccc3)cc2)cc1)NCCc1cccc(Cl)c1.Cl (configuration not stated)	100%	96%	100%
Cl.O=c1cc(NCCCNCc2ccc(Cl)c(Cl)c2)[nH]c2ccc(Cl)cc12	100%	54%	11%
CC(C)(C)c1ccc(NC(=O)c2ccc(CN3CCCN(CC4CCCCC4)CC3)cc2)cc1.O=C(O)C(F)(F)F	99%	64%	54%
COc1cc2nc(-c3ccccc3)nc(N3CCN(C(=O)c4ccco4)CC3)c2cc1OC	89%	87%	0%
Cc1cccc2nc(-c3ccc(-c4cccc(NC(=O)Nc5ccsc5)c4)s3)[nH]c12	100%	29%	30%
Cc1cc(N[C@@H](Cc2ccccc2)C(=O)NCc2cccc(F)c2)nc(NCCc2cccs2)n1.O=C(O)C(F)(F)F	99%	22%	9%
O=C(Nc1cccc(-c2cccc(-c3nc4ccccc4[nH]3)c2)c1)c1ccoc1	85%	36%	19%
O=C(/C=C/c1ccc(Cl)c(Cl)c1)NCCCCCN1CCC(NC(=O)Nc2ccc(Cl)cc2F)CC1	100%	40%	100%
O=C(NCCCCCN1CCC(c2c[nH]c3ccccc23)CC1)Nc1ccc(Cl)c(Cl)c1	92%	0%	42%
O=C(Nc1ccc(Cl)cc1)c1cccc(S(=O)(=O)NC2CCN(CC3CCCCC3)C2)c1.O=C(O)C(F)(F)F (configuration not stated)	90%	41%	80%
CCN(CC)CCN(Cc1ccc(-c2ccc(Cl)cc2)cc1)C(=O)Cn1cc(CN(C)C)c(=O)nc1SCc1ccc(F)cc1	99%	99%	49%
CCN(CC)C(=O)c1cnc(-c2ccccc2)nc1Oc1cccc(Cl)c1	92%	40%	0%
CCn1c(SCc2ccc(F)cc2)nc2sc3c(c2c1=O)CCN(C)C3	95%	81%	2%
CCOC(=O)c1sc(C(C)Nc2ccccc2)nc1-c1ccccc1 (configuration not stated)	95%	91%	0%
